These results are taken from PubChem BioAssay (NCATS).

Holding throughout (test): Confirmatory Screen for Target Class Profiling of Small Molecule Inhibitors of Methyltransferases (AID 1745852); for activity change, negative = inhibition: % is set by controls: 0 for no effect and ±100 for the full control effect
The target in assay [1] is Guanidinoacetate N-methyltransferase (Homo sapiens) (UniProt Q14353). To be noted: activity change, negative = inhibition: at 57.3 µM (top of the series) unless noted.
Assay [2] has as its target Nicotinamide N-methyltransferase (Homo sapiens) (UniProt P40261). Particulars: MTase-Glo luminescence, SAH detection, recombinant enzyme; measured here: NNMT max response; stronger effect = lower value.
The target in assay [3] is Phenylethanolamine N-methyltransferase (Homo sapiens) (UniProt P11086). To be noted: MTase-Glo luminescence, SAH detection, recombinant enzyme; measured here: PNMT max response; stronger effect = lower value.
Phenylethanolamine N-methyltransferase (Homo sapiens), sequence (P11086 whole entry, looked up): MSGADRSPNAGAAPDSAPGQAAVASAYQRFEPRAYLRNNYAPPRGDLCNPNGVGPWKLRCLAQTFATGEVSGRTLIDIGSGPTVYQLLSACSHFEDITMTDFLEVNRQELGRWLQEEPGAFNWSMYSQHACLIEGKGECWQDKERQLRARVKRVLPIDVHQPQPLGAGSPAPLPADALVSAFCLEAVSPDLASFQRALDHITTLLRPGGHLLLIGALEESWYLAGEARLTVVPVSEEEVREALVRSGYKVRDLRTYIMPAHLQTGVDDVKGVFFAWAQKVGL

Active and inactive are the calls of the source. Calls come from the whole dose curve.
Potency is the fitted concentration of half-maximal effect.

Nicotinamide N-methyltransferase (Homo sapiens), sequence (P40261 whole entry, looked up): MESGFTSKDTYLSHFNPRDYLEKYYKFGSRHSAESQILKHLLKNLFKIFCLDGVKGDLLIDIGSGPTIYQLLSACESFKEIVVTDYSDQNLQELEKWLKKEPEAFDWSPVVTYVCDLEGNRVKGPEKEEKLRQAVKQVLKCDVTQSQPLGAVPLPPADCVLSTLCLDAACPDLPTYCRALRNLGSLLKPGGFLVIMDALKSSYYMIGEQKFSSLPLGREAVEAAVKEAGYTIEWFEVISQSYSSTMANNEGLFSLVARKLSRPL

For the compound `C=C(C)C(=O)OC1CC2(C)OC(=CC2=O)C(=C)CC2OC(=O)C(COC)C12` (centres undefined), the activity change, negative = inhibition in assay [1] was -5.17%. For the same compound, the figures for the activity in assay [2] and in assay [3] were -5.26% and -4.08%, respectively.

Take `COC(=O)C1=C2Nc3ccccc3C23CCN2CCCC(C(C)O)(C1)C23` (centres undefined): in assay [1], the activity change, negative = inhibition stood at 0%. In addition, the activity is 2.66% in assay [2] and -1.29% in assay [3].

Consider `COc1cc2c(cc1O)CC[C@H]1[C@@H]2CC[C@]2(C)[C@H](O)CC[C@@H]12`, for which the activity change, negative = inhibition in assay [1] came to 0.377%. In addition, the results for the activity in assay [2] and in assay [3] were -2.72% and -7.82%, respectively.

Take `COc1cccc(-c2cc(NCc3ccc4c(c3)OCO4)nc(N)n2)c1`: the activity change, negative = inhibition in assay [1] came to 0%. Moreover, the activity in assay [2] was -16.1%; in assay [3] it was -2.8%.

As to `COc1cc(/C=C/C(=O)OC[C@H]2O[C@@](CO)(O[C@H]3O[C@H](CO)[C@@H](O)[C@H](O)[C@H]3O)[C@@H](OC(=O)/C=C/c3ccc(O)c(OC)c3)[C@@H]2O)ccc1O`, the activity change, negative = inhibition in assay [1] was -4.9% [at 19.1 µM]. Besides, the activity in assay [2] was -6.08%; in assay [3], -2.86%.

In the case of `C=C(C)C1Cc2cc(C(=O)OC3OC(CO)C(O)C(O)C3O)ccc2O1` (centres undefined), the activity change, negative = inhibition in assay [1] was -3.06%. Moreover, the activity in assay [2] was -2.77%; in assay [3], -3.74%.

Turning to `CC1=CC(=O)C2(OC3OC(C)C(O)C(OC(=O)/C=C/c4ccccc4)C3O)C=COC(OC3OC(CO)C(O)C(O)C3O)C12` (centres undefined), in assay [1], the activity change, negative = inhibition is -2.18% [at 19.1 µM]. Also, the activity was -1.08% in assay [2] and 1.5% in assay [3].

With `CN(CCc1ccc(Nc2ncc(-c3cccnc3)s2)cc1)Cc1ccccc1`, the activity change, negative = inhibition in assay [1] is 0%. In addition, the activity in assay [2] was -47.4%; in assay [3], -13.5%.

Take `C=C1C(=O)OC2CC3(C)C(CC12)C(C)=CC(O)C3OC(C)=O` (centres undefined): the activity change, negative = inhibition in assay [1] was 0%. The values for the activity in assay [2] and in assay [3] were 1.24% and -2.5%, respectively.

Take `c1cc(OCCCN2CCCCC2)ccc1CN1CCCCC1`: in assay [1], the activity change, negative = inhibition was -2.14%. The activity is -0.228% in assay [2] and -0.509% in assay [3].

As to `O=C1CSc2ccccc2N1Cc1cccc(C(F)(F)F)c1`, the activity change, negative = inhibition in assay [1] was -5.12%. The activity was -46.9% in assay [2] and -11.4% in assay [3].

`C[C@]12C[C@@H](O)[C@@H]3C[C@@]1(O[C@@H]1O[C@H](CO)[C@@H](O)[C@H](O)[C@H]1O)[C@]3(COC(=O)c1ccccc1)C(=O)O2`: the activity change, negative = inhibition in assay [1] turned out to be 0.459% [at 29.8 µM]. Besides, the figures for the activity in assay [2] and in assay [3] were 0% and 6.78%, respectively.

As for `CC1(C)CC[C@]2(C(=O)O[C@@H]3O[C@H](CO)[C@@H](O)[C@H](O)[C@H]3O)CC[C@]3(C)C(=CCC4[C@@]5(C)C[C@@H](O)[C@H](O)[C@@](C)(CO)C5CC[C@]43C)C2[C@@H]1O` (some centres undefined), in assay [1], the activity change, negative = inhibition is -0.535% [at 19.1 µM]. Besides, the activity in assay [2] was -4%; in assay [3], -1.38%.

`O=C(/C=C/c1ccccc1)OC[C@]12O[C@H]1[C@@H](O)[C@@H]1C=CO[C@@H](O[C@@H]3O[C@H](CO)[C@@H](O)[C@H](O)[C@H]3O)[C@@H]12`: the activity change, negative = inhibition in assay [1] was -7.11% [at 29.8 µM]. The activity in assay [2] was -5.73%; in assay [3], -4.62%.

Turning to `Cc1ncc(CCCN(C)C)cc1Nc1ncc2c(n1)-c1ccc(C(F)(F)F)cc1NC(=S)C2`, the activity change, negative = inhibition in assay [1] worked out at 2.13%. Moreover, the activity in assay [2] was -20.1%; in assay [3], -4.31%.

Turning to `COc1ccc(C2(O)CCC(N3CC[C@@H](NC(=O)CNC(=O)c4cccc(C(F)(F)F)c4)C3)CC2)cn1` (some centres undefined), the activity change, negative = inhibition in assay [1] was -4.96%. The figures for the activity in assay [2] and in assay [3] were 0.219% and 0.417%, respectively.

Take `CCOC(=O)CCN(C(=O)c1ccc2c(c1)nc(CNc1ccc(C(=N)N)cc1)n2C)c1ccccn1`: the activity change, negative = inhibition in assay [1] was 2.12%. The activity is -8.7% in assay [2] and 0.0478% in assay [3].

Consider `COc1ccc(-c2cnc3ccc(NCc4ccc(S(N)(=O)=O)cc4)nn23)cc1OC`, for which the Potency in assay [1] is 38.3 µM (active). For the same compound, the activity in assay [2] was -24.2%; in assay [3], -27.8%.

For the compound `CC1CCC2(CO)C(C(=O)O)=CCCC2C1(C)CCc1ccoc1` (centres undefined), in assay [1], the activity change, negative = inhibition amounted to 0%. In addition, the activity in assay [2] turned out to be 1.37%; in assay [3], 1.68%.

Take `CC1=C(C(=O)OCc2ccccc2)C(c2ccc(-c3ccccc3)cc2)NC(=O)N1CCCCCC(=O)O` (centres undefined): in assay [1], the activity change, negative = inhibition was 0%. The activity in assay [2] was -35.4%; in assay [3] it was 2.18%.

In the case of `C/C=C/c1ccc2c(c1)[C@@H](C)[C@H](c1ccc(O)cc1)O2`, the activity change, negative = inhibition in assay [1] came out at 0.447%. Also, the figures for the activity in assay [2] and in assay [3] were -59.1% and 0.8%, respectively.

As for `N#Cc1ccc2[nH]cc(CCCCN3CCN(c4ccc5oc(C(N)=O)cc5c4)CC3)c2c1`, the activity change, negative = inhibition in assay [1] is -4.3%. Moreover, the activity in assay [2] is -49.2%; in assay [3], -11.6%.

With `CN(C)C/C=C/C(=O)Nc1cccc(C(=O)Nc2ccc(Nc3nccc(-c4cccnc4)n3)cc2)c1`, the activity change, negative = inhibition in assay [1] stood at 0.0986%. The activity in assay [2] was -7.5%; in assay [3] it was 1.39%.

Consider `c1cn2cc(-c3ccc4cn[nH]c4c3)nc(Nc3ccc(N4CCOCC4)cc3)c2n1`, for which, in assay [1], the Potency was 21.5 µM (active). Also, the activity in assay [2] was -49.6%; in assay [3] it was -53.5%.

Consider `Cc1ccc([N+](=O)[O-])cc1S(=O)(=O)N(C)/N=C/c1cnc2ccc(Br)cn12`, for which the Potency in assay [1] is 30.4 µM (active). Further, the activity was -33.8% in assay [2] and -16.6% in assay [3].

Regarding `CC(C)c1cccc2c(-c3ccccc3)cc(-c3ccc(-c4ccc(C(=O)O)cc4)[nH]3)nc12`, the activity change, negative = inhibition in assay [1] was -5%. Also, the values for the activity in assay [2] and in assay [3] were -16.3% and -5.01%, respectively.

Take `CN1CCN(C2CCC(n3cc(-c4ccc(Oc5ccccc5)cc4)c4c(N)ncnc43)CC2)CC1` (centres undefined): the activity change, negative = inhibition in assay [1] turned out to be 0%. Besides, the results for the activity in assay [2] and in assay [3] were -13.2% and -72%, respectively.

Take `O=C(O)/C=C/c1ccc(-c2ccc(O)c(C34CC5CC(CC(C5)C3)C4)c2)cc1`: the activity change, negative = inhibition in assay [1] is 1.42%. Moreover, the activity in assay [2] was -84%; in assay [3] it was -0.0074%.
